GLP1R cytotox – qHTS of GLP-1 Receptor Inverse Agonists: Cytotox Screen. HEK293 cAMP-luciferase reporter cells, luminescence, 24 h. Potency, µM (series often up to 38.3 µM), for the others: at the highest dose activity change, negative = inhibition, hits mostly inhibitors. 410,000 compounds, 0.13% hits. AID 624418, 2012;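 note: loss of luciferase light is scored as toxicity; % is set by controls: 0 for no effect and ±100 for the full control effect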
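Luminescence readout: signal drop marks cytotoxicity. Plated cells grew 12 h at 37 °C, 5% CO2, received 23 nL compound for 24 h, then got luciferase reagent, read after 12 min at RT.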
KAT2A inh – qHTS Assay for Inhibitors of GCN5L2 | Histone acetyltransferase KAT2A (Homo sapiens), Q92830 | 390,000 compounds, 0.21% hits | Potency, µM (titrated, usually from 58.9 µM), for inactives: top-dose activity change, negative = inhibition, usual class: inhibitors | GCN5L2 HAT assay, ThioGlo1 CoA-SH fluorescence; note: % is set by controls: 0 for no effect and ±100 for the full control effect
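Free CoA generated was detected with ThioGlo1 (50uM) fluorescence at Ex340nm/Em540nm, read immediately and after 20 min at room temperature. Enzyme, 20 nM in HEPES pH 7.5 buffer, saw compounds 15 min before adding 75uM H3(1-25) peptide and 70uM acetyl-CoA.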
RGS4 inh – Inhibitors of Regulator of G Protein Signaling (RGS) 4: qHTS | 390,000 compounds, 0.039% hits | Regulator of G-protein signaling 4 (Homo sapiens), P49798 | Transcreener GDP fluorescence polarization, RGS4-accelerated GTP hydrolysis | Potency, µM (titrated, usually from 114 µM), for the others: at the top dose activity change, negative = inhibition, actives largely listed as inhibitors; note: % is set by controls: 0 for no effect and ±100 for the full control effect; nearly all actives have a fitted effect of over 75% in size
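MLSMR compounds (23 nl, pin-transferred) preincubated 10 min at room temperature with a 500nM (2x) first reagent, then RGS4 at 900nM (2x) plus Transcreener GDP mix added; fluorescence polarization (620/688 nm) read before and after 90 min at 30 °C.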
GLP1R ag – qHTS of GLP-1 Receptor Agonists. Potency, µM (titrated, usually from 45.6 µM), inactives show at the highest dose activation, actives largely listed as activators. 380,000 compounds, 0.007% hits. HEK293 GLP-1R CRE-luciferase, luminescence, 4-6 h; cells express a hypersensitive GLP-1R form; note: % of control where 0% means no effect
PTHR1 ag – qHTS for PTHR1 Agonists: Primary Screen; 410,000 compounds, 0.075% hits; HEK293 GP2 PTHR1 cells, GloSensor cAMP luminescence, 1 h; Potency, µM (doses to about 115 µM), for inactives: at the highest dose activation, hits mostly activators; note: nearly all actives have a fitted effect of over 55% in size
Target sequence (Q03431 whole entry, looked up): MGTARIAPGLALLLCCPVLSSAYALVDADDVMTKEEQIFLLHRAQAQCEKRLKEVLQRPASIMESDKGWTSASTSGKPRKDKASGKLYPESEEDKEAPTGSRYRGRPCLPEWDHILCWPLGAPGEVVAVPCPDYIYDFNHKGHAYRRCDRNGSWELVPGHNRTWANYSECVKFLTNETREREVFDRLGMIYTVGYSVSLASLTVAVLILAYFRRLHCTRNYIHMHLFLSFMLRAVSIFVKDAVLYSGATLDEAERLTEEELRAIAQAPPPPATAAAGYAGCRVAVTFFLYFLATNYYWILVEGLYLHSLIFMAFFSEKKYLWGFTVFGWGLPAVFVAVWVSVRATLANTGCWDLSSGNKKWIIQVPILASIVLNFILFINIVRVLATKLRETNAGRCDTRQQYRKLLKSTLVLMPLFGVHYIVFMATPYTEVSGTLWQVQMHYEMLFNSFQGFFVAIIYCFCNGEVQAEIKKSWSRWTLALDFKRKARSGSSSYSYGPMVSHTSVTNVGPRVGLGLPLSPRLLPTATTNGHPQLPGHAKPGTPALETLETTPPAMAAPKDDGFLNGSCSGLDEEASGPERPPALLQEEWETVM
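HEK-293-derived GP2 cells expressing PTHR1 and a GloSensor cAMP reporter, 3,000/well, plated overnight, given luciferin plus IBMX (each 0.5 mM as added) for 1 h at 37 °C, then compound for 1 h at 37 °C. Luminescence was read after 15 min at room temperature.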
GLP-1R inv ag – qHTS of GLP-1 Receptor Inverse Agonists (Inhibition Mode); HEK293 GLP-1R CRE-luciferase, luminescence, 24 h; GLP-1R form is constitutively active; Potency, µM (highest dose often 38.3 µM), for the others: at the top dose activity change, negative = inhibition, most hits filed as inhibitors; 410,000 compounds, 1.6% hits; AID 624417, 2012; note: % is set by controls: 0 for no effect and ±100 for the full control effect; nearly all actives have a fitted effect of over 55% in size
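Seeding at 200 cells/uL, 12 h culture, 24 hr compound treatment, then luciferase reagent and a luminescence read; cells are HEK293 stably expressing a constitutively active GLP-1R plus cAMP-responsive luciferase.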
* marks the source's active call; other numbers are inactive results; i = inactive; ? = inconclusive; . = no result shown; [ ] = remark or other dose. Rows were chosen to be rich in hits. Some 1.8% of all compounds tested hit in one or more screens of this group. Calls come from the whole dose curve; as a rule, active = well fitted curve in the direction sought with a large enough effect; inconclusive = small, poorly fitted or top-dose-only effect, or another doubt; inactive = no such curve, though single readings can be large; an effect the other way counts as inactive or inconclusive. Potency is the fitted concentration of half-maximal effect.

SMILES | GLP1R cytotox | KAT2A inh | RGS4 inh | GLP1R ag | PTHR1 ag | GLP-1R inv ag
Cc1ccc(C(=O)Nc2cccc(C(=O)NCc3ccccc3)c2)cc1 | 1% | 0% | 6% | -23% | -1% | 13µM*
CC(/C=C/c1ccccc1)=N\NC(=S)NC(C)C | ? | -14% | 20% | -9% | -2% | ?
Nc1nc(N)c2cc([N+](=O)[O-])ccc2n1 | 0% | . | 2% | 24% | i | 60%
N#CC1=C(N)NC(SCc2ccc(Br)cc2)=C(C#N)C12CCCCC2 | -14% | -10% | 10% | 1% | -85% | 10µM*
Fc1ccc2cnc(-c3ccccc3)c(-c3cc(C(F)(F)F)cc(C(F)(F)F)c3)c2c1 | -13% | -16% | -27% | -4% | -26% | 4.5µM*
O=C(Nc1nn(Cc2ccc(Cl)cc2)cc1Br)c1ccc(COc2ccccc2Cl)o1 | 5% | -4% | 1% | -3% | i | 5µM*
CC1C/C(=C/c2cccn2C)C(=O)/C(=C/c2cccn2C)C1 (stereo not given) | 93% | -6% | ? | 5% | i | 13µM*
Cc1ccc(O)c(N=Nc2nccs2)c1 | ? | 0% | 5% | 1% | -15% | 7.1µM*
COc1ccc(Nc2ncc3c(n2)CCN(Cc2ccc(Br)s2)C3)c(OC)c1 | 86% | -5% | 12% | . | i | -10%
O=C(Nc1ccc2nc(SCC(=O)N3CCOCC3)sc2c1)c1ccc(Cl)cc1 | 4% | -10% | 2% | . | -23% | 4%
O=c1oc2c(CN3CCN(CCO)CC3)c(O)ccc2cc1-c1ccccc1 | i | 32µM* | -6% | . | i | -7%
Cc1ccc(OCC(=O)N2CC3(C)CC2CC(C)(C)C3)cc1 (stereo not given) | -10% | -1% | -8% | 0% | -4%[57.5 µM] | 10µM*
CC(C)C(O)(c1ccccc1)C(CN1CCOCC1)c1ccccc1 (stereo not given) | 3% | -7% | -5% | 0% | -8% | ?
Cc1ccc(S(=O)(=O)N2CCCC(C(=O)NCCc3ccc4c(c3)OCO4)C2)cc1 (stereo not given) | 15% | -1% | -12% | -6% | -48%[57.5 µM] | 13µM*
CCc1nc2nc(C)c(NS(=O)(=O)c3ccc(Cl)s3)c(=O)n2[nH]1 | 3% | -6% | -8% | 0% | i | 11%
COc1ccc(/C=N/Nc2nccnc2Cl)cc1 | ? | -4% | 21% | -6% | -51% | 11µM*
CC1C/C(=C/c2ccncc2)C(=O)/C(=C/c2ccncc2)C1 (stereo not given) | ? | -11% | ? | -9% | -96% | ?
O=C(c1ccc(N2C(=O)C3CCCCC3C2=O)cc1)N1CCCCC1 (stereo not given) | -6% | -4% | -1% | -2% | i | 8%
CCCCc1cc(=O)oc2cc(O)ccc12 | 115% | ? | 12% | 13% | -13% | -14%
CCCCCCCC/C=C/CCCCCCCC(=O)NCCOP(=O)(O)O | . | 7.1µM* | . | . | . | .
O=C(NCC12CC3CC(CC(C3)C1)C2)c1cc2nc(-c3ccc(F)cc3)cc(C(F)(F)F)n2n1 | 3% | 1% | -1% | . | i | -5%
C[C@@H]1CN([C@H](C)CO)S(=O)(=O)c2ccc(Br)cc2O[C@@H]1CN(C)C(=O)Nc1ccc(C(F)(F)F)cc1 | ? | . | . | -5% | -29% | ?
O=C1CC(c2ccccc2)=C(c2ccccc2)C1c1ccccc1 (stereo not given) | -30% | . | 4% | -4% | -21% | 14µM*
Cc1ccc(C2CC2/C(=N/O)c2ccc(F)cc2)cc1 (stereo not given) | -2% | -5% | -6% | 20% | -7% | 10µM*
Cc1ccccc1NC(=S)NCC1CCN(C(C)c2ccccc2)C1 (stereo not given) | 1% | -1% | 9% | 3% | ? | ?
SMILES | GLP1R cytotox | KAT2A inh | RGS4 inh | GLP1R ag | PTHR1 ag | GLP-1R inv ag
O=C(Oc1c(Br)cc(C(=S)N2CCOCC2)cc1Br)c1ccc(Cl)cc1 | ? | -15% | -99% | -8% | -7%[57.5 µM] | 10µM*
Cc1cc(C(O)c2ncc(-c3ccc(Oc4ccccc4)cc3)[nH]2)ccc1F (stereo not given) | ? | . | . | -5% | -76% | ?
N=c1c2c(-c3ccccc3)c(-c3ccccc3)n(Cc3ccco3)c2ncn1CCO | 7.9µM* | 1% | -20%[11.4 µM] | -11% | i | ?
Cc1nc(-c2ccc(NC(=O)c3ccco3)cc2)cs1 | 24% | -11% | 28% | -6% | -94% | 1µM*
C=CCc1cc(C=O)cc(OC)c1OCc1ccc(Cl)cc1 | -5% | 3% | -11% | 2% | -24% | 10µM*
CCN(CC)c1ccc(/C=N/NC(=O)c2nnn(-c3nonc3N)c2-c2ccc(C)cc2)cc1 | 151% | -11% | 4% | 12% | -5% | ?
Cc1nc(-c2ccccc2)c(-c2ccncc2)o1 | . | -5% | . | . | . | .
Cc1c(C(=O)N(Cc2ccccc2)C(C)C)cnn1-c1ccccc1 | -16% | 0% | 18% | 12% | -23% | ?
Cc1ccc(C)c(NS(=O)(=O)c2cc3c(cc2C)n(C)c(=O)c(=O)n3C)c1 | -2% | -10% | 0% | . | -8% | 9%
CCOc1ccccc1NC(=O)Nc1ccc2c(c1)CCC2 | -15% | -24% | 7% | 13% | -3% | 10µM*
O=C(NNC(=O)c1ccc(-c2ccc([N+](=O)[O-])cc2)o1)c1ccncc1 | 0% | -2% | 10% | -1% | -5% | 23%
Cc1oc(-c2ccccc2)cc1C(=O)Nc1cccc2ccccc12 | -18% | 3% | ? | -11% | -20%[57.5 µM] | 10µM*
O=C(ONC1=NCCCCC1)c1cccc([N+](=O)[O-])c1 | 11µM* | -2% | -12% | 14% | -40% | ?
